Compounds with a hit are over-represented: about 4.9% of the library has one in this group of screens.
Beta cell apopt: inhibitors of cytokine-induced beta cell apoptosis, primary screen, luminescence. INS-1E cytokine-induced death, ATP luminescence, 48 h; percent of positive-control rescue, neutral wells zero. protection from apoptosis, % (no concentration beside the values). 300,000 tested, 0.8% active. AID 435005, 2010;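 active = Every replicate reaches about 75%, or at least half do and their mean reaches it too, limit read from the data; inconclusive = At least half of replicates reach the limit but their mean does not; inactive = Under half of replicates reach the limit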;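 note: 0% = cytokine-treated negative control wells and 100% = positive control rescue; higher means more ATP so stronger rescue from cytokine killing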
PP1 inh: PP1-alpha phosphatase inhibitors, primary screen, counter-screen for PP5 inhibitor project, biochemical, fluorescence, OMFP substrate, single point; Serine/threonine-protein phosphatase PP1-alpha catalytic subunit (Homo sapiens), P62136; purified PP1alpha; inhibition, % at 6.7 µM; AID 2235, 2010; 320,000 tested, 0.9% active;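 active = inhibition above the mean inhibition of all tested compounds plus 3 SD, computed separately for each screening campaign, cut at about 15% in these data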
Calb FLC: C. albicans growth inhibition with fluconazole, primary screen, CaCi-2 strain, Alamar Blue fluorescence. growth inhibition, % (concentration not given with the values). C. albicans CaCi-2 (fluconazole-resistant clinical isolate) + fluconazole, 48 h. 300,000 tested, 0.57% active. AID 1979, 2009;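 active = growth inhibition above about 58% in most replicates, limit read from the data, passing the limit was not always enough; inconclusive = exactly half the replicates above a set limit; inactive = most replicates below a set limit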;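 note: all wells also contain fluconazole at 8 µg/ml as a sub-toxic cotreatment; 0% = median of DMSO wells and 100% = median of geldanamycin control wells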
PP5 primary: PP5 phosphatase inhibitors, primary screen, biochemical, fluorescence; inhibition, % at 6.7 µM; purified PP5c, OMFP substrate fluorescence; 320,000 tested, 0.18% active;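 active = inhibition above the campaign's mean inhibition across all tested compounds plus 3 SD, cut at about 9.5% in these data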;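 note: 0% = DMSO only and 100% = 100 µM cantharidin control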
Target sequence (P53041 whole entry, looked up): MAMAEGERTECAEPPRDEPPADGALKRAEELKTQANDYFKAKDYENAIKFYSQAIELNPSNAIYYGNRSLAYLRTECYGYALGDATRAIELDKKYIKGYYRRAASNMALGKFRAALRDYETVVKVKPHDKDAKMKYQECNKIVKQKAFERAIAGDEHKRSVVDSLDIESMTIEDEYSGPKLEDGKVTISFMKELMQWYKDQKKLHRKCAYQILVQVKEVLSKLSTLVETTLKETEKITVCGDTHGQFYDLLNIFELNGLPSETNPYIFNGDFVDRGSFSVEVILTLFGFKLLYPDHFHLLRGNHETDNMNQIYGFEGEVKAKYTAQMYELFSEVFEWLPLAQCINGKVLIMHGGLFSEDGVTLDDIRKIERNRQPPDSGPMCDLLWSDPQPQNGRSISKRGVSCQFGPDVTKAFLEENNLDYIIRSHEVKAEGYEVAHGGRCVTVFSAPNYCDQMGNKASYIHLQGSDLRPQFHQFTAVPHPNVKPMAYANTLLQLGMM
CSC inhib: cancer stem cell viability inhibitors, primary screen, luminescence; AID 2717, 2010; 300,000 tested, 1.1% active; inhibition, % at 7.5 µM; cancer stem cell-like cells viability; in the data active = inhibition above about 75%; inconclusive = no clear call, values can overlap the other calls; tested in HMLE shEcad cells
Mdm2-MdmX inh: inhibitors of human Mdm2-MdmX association, primary screen, cell-based, luminescence, split luciferase, SaOS-2, uHTS | Protein Mdm4 (Homo sapiens) + E3 ubiquitin-protein ligase Mdm2 (Homo sapiens), … | SaOS-2 split-luciferase Mdm2/MdmX complementation | 330,000 tested, 3% active | inhibition, % at 8 µM;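 active = inhibition of at least 50% at 8 µM in the primary screen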
The depositor's hits bear a star.

Results for O=c1cc(O)c2c(=O)n(Cc3ccccc3)c3ccccc3c2o1 ?
Beta cell apopt: 5.6; PP1 inh: 28.9*; Calb FLC: inconclusive; PP5 primary: -1.1; CSC inhib: 3.8; Mdm2-MdmX inh: -1.1

Results for COc1cc(N/N=C(\C)c2ccc(N)cc2)nc(-c2ccccc2)n1 ?
Beta cell apopt: 5.2; PP1 inh: 1.3; Calb FLC: 5.0; PP5 primary: 2.8; CSC inhib: -7.6; Mdm2-MdmX inh: 13.9

Results for CCc1ccccc1N(CC(=O)N1CCc2ccccc2C1)S(C)(=O)=O ?
Beta cell apopt: -3.0; PP1 inh: -1.5; Calb FLC: -13.3; PP5 primary: -4.8; CSC inhib: 4.5; Mdm2-MdmX inh: 11.8

How did COc1ccc(N(C(=O)CCl)C(C(=O)NCCc2ccccc2)c2cccs2)cc1 (configuration not stated) do in these assays?
Beta cell apopt: -4.0; PP1 inh: 3.1; Calb FLC: 3.9; PP5 primary: 2.7; CSC inhib: 110.7*

How did COc1ccc(CNC(=O)CCCNC(=O)c2ccc(Cl)cc2)cc1OC do in these assays?
Beta cell apopt: 1.4; PP1 inh: -5.3; Calb FLC: -6.7; PP5 primary: 1.9; CSC inhib: 1.0; Mdm2-MdmX inh: 16.5

How did CCN(CC(O)COCc1ccc(Cl)cc1)C1CCCCC1 (configuration not stated) do in these assays?
Beta cell apopt: -3.0; PP1 inh: -1.7; Calb FLC: -17.7; PP5 primary: 2.6; CSC inhib: 4.3; Mdm2-MdmX inh: 0.7

What do the screens show for `Cn1cc([N+](=O)[O-])c(C(=O)Nc2cc(Oc3ccccc3)cc([N+](=O)[O-])c2)n1`?
Beta cell apopt: 0.5; PP1 inh: -0.3; Calb FLC: 30.5; PP5 primary: 0.6; CSC inhib: 95.7*

Results for Cc1ccc(C(=O)CC(=O)c2ccccc2C)c(O)c1 ?
Beta cell apopt: 4.3; PP1 inh: 0.9; Calb FLC: 81.1*; PP5 primary: 0.8; CSC inhib: 26.3; Mdm2-MdmX inh: 33.9

How did O=C(NCc1cccnc1)c1ccc(NC(=O)c2cccc([N+](=O)[O-])c2)cc1 do in these assays?
Beta cell apopt: 139.6*; PP1 inh: -5.3; Calb FLC: -3.4; PP5 primary: 0.7; CSC inhib: 24.9; Mdm2-MdmX inh: 10.5

Results for O=C(NCc1cccnc1)C(=O)Nc1ccc([N+](=O)[O-])cc1 ?
Beta cell apopt: 1.5; PP1 inh: -5.4; Calb FLC: -9.8; PP5 primary: -0.9; Mdm2-MdmX inh: 10.8

What do the screens show for `Cc1nn(-c2ccc([N+](=O)[O-])cc2)c2c1C(c1ccc(OC(F)F)cc1)N1C(=N2)C(=O)Nc2ccccc21` (configuration not stated)?
Beta cell apopt: 38.7; PP1 inh: -4.5; Calb FLC: 86.8*; PP5 primary: -2.5; CSC inhib: 19.9; Mdm2-MdmX inh: 42.9

How did Cc1ccc(C)c(COC(=O)c2cc(S(=O)(=O)N3CCCCC3)ccc2N2CCOCC2)c1 do in these assays?
Beta cell apopt: 8.4; PP1 inh: -1.6; Calb FLC: 3.2; PP5 primary: 2.0; CSC inhib: 23.0; Mdm2-MdmX inh: 35.2

What do the screens show for `CS(=O)(=O)c1nc(-c2ccccc2)cc(C(F)(F)F)n1`?
Beta cell apopt: 107.7*; PP1 inh: 0.6; Calb FLC: 61.6; PP5 primary: 3.8; CSC inhib: 107.2*; Mdm2-MdmX inh: -31.6

What do the screens show for `CN(C)c1nc(NCc2ccccc2)nc(N/N=C/c2ccc3c(c2)OCO3)n1`?
Beta cell apopt: 7.5; PP1 inh: 3.6; Calb FLC: 3.0; PP5 primary: 2.0; CSC inhib: 10.5; Mdm2-MdmX inh: -18.8

What do the screens show for `Oc1cc(NCCN2CCOCC2)cc2cccnc12`?
Beta cell apopt: 11.1; Mdm2-MdmX inh: 30.3

Results for CCN(CC)c1ccc(N=Cc2ccc(N(CC)CC)cc2O)cc1 ?
Beta cell apopt: 63.5; PP1 inh: 2.7; Calb FLC: 78.2*; PP5 primary: 2.8; CSC inhib: 11.5; Mdm2-MdmX inh: 15.3

How did CCCOc1nc2c(c(=O)n(C)c(=O)n2C)n1C do in these assays?
Beta cell apopt: -2.9; PP1 inh: -0.3; Calb FLC: 4.1; PP5 primary: -2.4; CSC inhib: -2.5; Mdm2-MdmX inh: 0.4

What do the screens show for `NS(=O)(=O)c1ccc(NNC(=O)c2sccc2Cl)cc1`?
Beta cell apopt: 2.3; PP1 inh: -2.5; Calb FLC: -9.9; PP5 primary: -1.5; CSC inhib: 6.0; Mdm2-MdmX inh: 13.7

What do the screens show for `Cc1ccc(S(=O)(=O)NCc2ccncc2)cc1C`?
Beta cell apopt: 89.5*; PP1 inh: -2.3; Calb FLC: 28.9; PP5 primary: -2.2; CSC inhib: -11.3; Mdm2-MdmX inh: 14.8

Results for COC(=O)c1c(-c2cccs2)csc1NC(=O)c1cccnc1 ?
Beta cell apopt: 7.8; PP1 inh: 2.6; Calb FLC: 94.8*; PP5 primary: 6.2; CSC inhib: -0.7; Mdm2-MdmX inh: -21.7

How did COC(=O)c1ccc(COc2ccccc2/C=C(\C#N)C(=O)Nc2c(C)cc(C)cc2C)cc1 do in these assays?
Beta cell apopt: 21.7; PP1 inh: 4.3; Calb FLC: inconclusive; PP5 primary: 2.8; CSC inhib: 117.0*; Mdm2-MdmX inh: 49.0

Results for CC(=O)c1cccc(N=Cc2c(O)c3ccccc3oc2=O)c1 ?
Beta cell apopt: -9.1; PP1 inh: -1.2; Calb FLC: 1.7; PP5 primary: -0.7; CSC inhib: -1.0; Mdm2-MdmX inh: 38.0

How did C#CCOCCOCCOCCNc1nc(N2CCN(C(=O)[C@H](Cc3cc4ccccc4[nH]3)n3cc([C@@H](N)C(C)CC)nn3)CC2)nc(N2CCN(C(=O)[C@H](Cc3cc4ccccc4[nH]3)n3cc([C@@H](N)CC(C)C)nn3)CC2)n1 (some centres not stated) do in these assays?
Beta cell apopt: 8.4; PP1 inh: 19.4*; Calb FLC: 12.7; PP5 primary: 0.6; CSC inhib: 8.9; Mdm2-MdmX inh: 9.9

Results for CC(c1cccs1)N(Cc1ccco1)C(=S)Nc1ccccc1Cl (configuration not stated) ?
Beta cell apopt: -6.8; PP1 inh: -4.5; Calb FLC: -19.0; PP5 primary: 1.3; CSC inhib: 6.8; Mdm2-MdmX inh: 5.8

How did O=C(O)c1ccc(NC(=O)c2cn(-c3ccccc3)nc2-c2cccc(Cl)c2)cc1 do in these assays?
Beta cell apopt: 0.3; PP1 inh: 9.3; Calb FLC: -1.2; PP5 primary: 4.6; CSC inhib: -4.6; Mdm2-MdmX inh: 14.1

Results for Cc1[nH][nH]c(=O)c1C=NCc1cccs1 ?
Beta cell apopt: -6.3; PP1 inh: -5.3; Calb FLC: -6.2; PP5 primary: 2.0; CSC inhib: -12.2; Mdm2-MdmX inh: -22.7

How did COc1cccc(N2CC(C(=O)Nc3nnc(SCCN4CCOCC4)s3)CC2=O)c1 (configuration not stated) do in these assays?
Beta cell apopt: 0.2; PP1 inh: -0.4; Calb FLC: 1.0; PP5 primary: -0.3; CSC inhib: -10.9; Mdm2-MdmX inh: 10.8

Screening data: PubChem, several laboratories
